Source: PubChem BioAssay
Several values for one entry are separate records, joined by “and”; a condition that tells them apart may be missing. Equal values may be shown once. Activity calls are given as the source filed them.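 How the source made its calls, unless noted: active means inhibition at or above 50% relative to wild type and mutant plate controls; inactive means inhibition below 50%.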

Assays:
[1] = inhibitors of TNFa-induced NFkB p65 translocation, primary screen, imaging, HUVEC, MLSMR starter and 10KST1 sets (AID 438;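 active means inhibition above 20% together with a positive visual image hit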;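 further: compound added about 3h40 before a 20 min TNFalpha stimulation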;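 on inhibition: signal is the nuclear over cytoplasmic p65 intensity ratio per well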); settings: HUVEC TNFa-induced p65 nuclear translocation; cell count: measured here: nuclei count (cytotoxicity indicator), at 2.08 µM; inhibition: at 2 µM, stronger effect = higher value, 0% TNFa-plus-vehicle, 100% no-TNFa wells
[2] = reduction of polyQ htt aggregates in cells – imaging, exon1htt(103Q)mCFP cells, high-content imaging, primary screen (AID 483;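 active means visual image review flags a hit and inhibition of aggregation exceeds 20%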;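 further: compound exposure lasted 3 days before fixation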;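 on nuclei count: percent of the per-plate median nuclei count of sample wells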); settings: exon1htt(103Q)mCFP cell line, aggregate imaging, at 2 µM; inhibition of aggregation: stronger effect = higher value; nuclei count: measured here: cell count, toxicity
[3] = endothelial E-selectin expression blockers – imaging, HUVEC, immunofluorescence, MLSMR starter and 10KST1 sets, primary screen (AID 487;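 active means visually confirmed hit in the image check and inhibition above 20%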;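 on inhibition: signal is fraction of cell area covered by stained E-selectin grains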;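 on nuclei count: 100% = median nuclei count of all wells on the same plate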); settings: HUVEC TNFalpha-induced E-selectin immunofluorescence imaging, at 2 µM; inhibition: stronger effect = higher value; nuclei count: measured here: cell number, toxicity
[4] = Primary imaging screen for DUSP6 inhibitors that restore phospho-Erk in transfected HeLa cells, chemical complementation (AID 609;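 active means compounds giving at least 50% inhibition in the cell-based MKP-3 phosphatase rescue imaging test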;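 on inhibition: phospho-Erk level distribution per well compared with pooled transfected vehicle control wells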); settings: HeLa MKP-3 transfected, phospho-Erk imaging KS statistic, at 10 µM, cells stimulated with TPA for 15 min
[5] = target: Dual specificity protein phosphatase 6 (Homo sapiens) (UniProt Q16828); test: as above; settings: HeLa MKP-3 transfected, phospho-Erk imaging KS statistic; at 10 µM; stronger effect = higher value; cells stimulated with TPA for 15 min
Chain of Dual specificity protein phosphatase 6 (Homo sapiens) (Q16828 whole entry, looked up): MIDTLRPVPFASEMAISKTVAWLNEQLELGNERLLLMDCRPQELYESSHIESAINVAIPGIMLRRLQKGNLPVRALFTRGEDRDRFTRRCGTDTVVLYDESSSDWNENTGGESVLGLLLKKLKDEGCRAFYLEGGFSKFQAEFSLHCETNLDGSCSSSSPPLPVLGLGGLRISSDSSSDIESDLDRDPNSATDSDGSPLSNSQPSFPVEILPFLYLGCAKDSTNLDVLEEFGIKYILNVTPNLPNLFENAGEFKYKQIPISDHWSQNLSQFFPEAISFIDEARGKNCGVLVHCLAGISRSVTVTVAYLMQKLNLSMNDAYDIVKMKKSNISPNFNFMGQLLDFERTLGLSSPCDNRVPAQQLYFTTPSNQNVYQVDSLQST

[6] = target: Voltage-gated potassium channel subunit beta-2 (Rattus norvegicus) (UniProt P62483); test: inhibitors of rat Kvbeta2 reductase activity – biochemical, NADPH fluorescence, primary screen (AID 622;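 active means fluorescence slope higher than the sample average by over 3 SD, cut at about -0.22 in these data, passing the limit was not always enough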;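 further: slope of raw intensity against log time taken from 70 to 1610 s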); settings: recombinant KvBeta, 4-cyanobenzaldehyde reduction, at 10 µM, stronger effect = higher value
Chain of Voltage-gated potassium channel subunit beta-2 (Rattus norvegicus) (P62483 whole entry, looked up): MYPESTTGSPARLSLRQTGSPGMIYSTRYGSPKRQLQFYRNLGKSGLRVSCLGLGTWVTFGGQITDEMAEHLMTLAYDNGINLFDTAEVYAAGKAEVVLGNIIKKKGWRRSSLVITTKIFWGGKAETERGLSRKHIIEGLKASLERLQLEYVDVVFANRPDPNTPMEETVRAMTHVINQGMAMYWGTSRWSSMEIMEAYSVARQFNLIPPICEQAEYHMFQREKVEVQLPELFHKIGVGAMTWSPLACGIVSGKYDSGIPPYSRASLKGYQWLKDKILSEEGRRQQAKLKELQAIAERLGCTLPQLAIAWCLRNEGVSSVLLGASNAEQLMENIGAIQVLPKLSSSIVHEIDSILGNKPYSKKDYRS

[7] = target: Voltage-gated potassium channel subunit beta-2 (Rattus norvegicus) (UniProt P62483); test: enhancers of rat Kvbeta2 NADPH turnover – biochemical, NADPH fluorescence, primary screen (AID 623;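 active means NADPH fluorescence slope more negative than the mean of all samples by about 3 SD, 99.7% confidence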;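 further: fluorescence intensity change per second fitted from 20 to 320 s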); settings: Recombinant KvBeta, NADPH fluorescence decrease slope, 10 min; at 10 µM; stronger effect = lower value
[8] = target: Alpha-2C adrenergic receptor (Homo sapiens) (UniProt P18825); test: compounds altering alpha2C-coupled GIRK flux – cell-based, HEK293 alpha2C/GIRK1/2, thallium flux, primary screen (AID 624;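 active means fluorescence slope after compound addition differing from the mean of all screened samples at 99.7% confidence, in either direction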;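 further: slope of fluorescence ratio to pre-addition baseline per second over 15 to 24 s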); settings: thallium flux BTC fluorescence, at 10 µM, actives lie on both sides
Chain of Alpha-2C adrenergic receptor (Homo sapiens) (P18825 whole entry, looked up): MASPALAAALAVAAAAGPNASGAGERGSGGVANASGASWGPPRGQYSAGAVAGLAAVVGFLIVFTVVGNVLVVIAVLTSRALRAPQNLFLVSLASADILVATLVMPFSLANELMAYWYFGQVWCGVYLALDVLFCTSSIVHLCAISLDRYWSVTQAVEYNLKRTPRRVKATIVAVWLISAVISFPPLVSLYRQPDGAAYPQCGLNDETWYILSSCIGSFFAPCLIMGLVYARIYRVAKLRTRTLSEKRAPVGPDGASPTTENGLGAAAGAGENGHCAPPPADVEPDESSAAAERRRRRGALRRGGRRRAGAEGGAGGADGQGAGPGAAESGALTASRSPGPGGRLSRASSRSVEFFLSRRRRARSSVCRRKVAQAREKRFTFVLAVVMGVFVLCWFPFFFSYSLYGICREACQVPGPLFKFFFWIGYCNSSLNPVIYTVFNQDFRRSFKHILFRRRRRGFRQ

[9] = inhibitors of larval lipid processing in zebrafish, primary screen, whole organism, PED6 fluorescence, gall bladder and intestine (AID 686;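 active means a full or partial loss of lipid-probe fluorescence in the fish gall bladder, intestine or both, judged by eye; inactive means no fluorescence loss, or compound toxic to the fish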;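 further: larvae 5 to 7 days old with five fish per well; signal comes from phospholipase A2 cleavage of quenched PED6 carried via bile; overnight exposure to compound and PED6 before scoring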); settings: Zebrafish larvae PED6 lipid processing, fluorescence scoring; screened at 20 µM (by protocol)
[10] = loss of swimming-algae plug formation – whole organism, Chlamydomonas reinhardtii, WT vs cilia-less mutant, absorbance, 96-well, primary screen (AID 463189); settings: Chlamydomonas reinhardtii gravitaxis, OD600 absorbance, 2 days; at 10 µM; stronger effect = higher value;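 further: 0% = wild type cc124 cells in DMSO and 100% = ciliumless bld1 mutant cells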
[11] = blockers of RIG-like receptor reporter activation – cell-based, Sendai virus stimulus, luciferase, 10K MLSCN set, TLR/RLR signaling modifier project, primary screen (AID 602276;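 active means inhibition at or above 50% at 10 µM; inactive means inhibition below 50%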;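 further: firefly luciferase from ISG56 promoter only with Renilla not read in this screen; 0% = Sendai virus plus DMSO and 100% = medium plus DMSO without virus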); settings: HEK293 RL24 IRF3 luciferase reporter, at 10 µM, stronger effect = higher value
[12] = TLR3 IRF3 reporter activation blockers – cell-based, poly I:C stimulus, luciferase, 10K MLSCN set, primary screen (AID 602277;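 active means inhibition of the reporter signal at or above 50%; inactive means inhibition below 50%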); settings: HEK293-TLR3 RL24 IRF3 luciferase reporter, at 10 µM, stronger effect = higher value
[13] = measured here: cell density z-score
[14] = measured here: nuclear c-Myc green intensity z-score
[15] = measured here: nuclear pErk red intensity z-score, stronger effect = higher value

SMILES | cell count [1] | inhibition [1] | inhibition of aggregation [2] | nuclei count [2] [%] | inhibition [3] | nuclei count [3] [%] | z-score [4, 13] | z-score [4, 14] | z-score [4, 15] | inhibition [5] | fluorescence slope [6] | NADPH fluorescence slope [7] | slope [8] | outcome [9] | inhibition [10] | inhibition [11] | inhibition [12]
CC(=O)Oc1cccc2c1C(=O)c1c(OC(C)=O)cc(C(=O)O)cc1C2=O | 646 | 3.9% (inactive) | 6.8% (inactive) | 105 | -52.7% (inactive) | 124 | -1.09 | -1.04 | -0.102 | -9.66% (inactive) | -0.438 (inactive) | -4.5e-05 (inactive) | 0.00622 (inactive) | inactive | -7.39% (inactive) | 4.71% (inactive) | 26.5% (inactive)
CCC(=O)N[C@@H]1CC(C(C)(C)NC(=O)CC)CC=C1C (some centres not stated) | 537 | -16.4% (inactive) | -10.9% (inactive) | 110 | -21.9% (inactive) | 137 | -0.93 | 0.526 | -0.616 | -6.06% (inactive) | -0.349 (inactive) | -1e-06 (inactive) | 0.00698 (inactive) | inactive | 6.4% (inactive) | 18.2% (inactive) | 18.8% (inactive)
CC(=O)OCC(=O)[C@@]1(OC(C)=O)[C@@H](C)C[C@H]2[C@@H]3C[C@H](F)C4=CC(=O)C=C[C@]4(C)[C@@]3(F)[C@@H](O)C[C@@]21C | 659 | -5.5% (inactive) | -7.2% (inactive) | 68.3 | -71.2% (inactive) | 116 | 1.64 | -1.42 | -1.55 | 29.1% (inactive) | -0.482 (inactive) | -7.3e-05 (inactive) | 0.00497 (inactive) | inactive | 3.31% (inactive) | 4.93% (inactive) | 44.4% (inactive)
CCOC(=O)c1[nH]c2ccc(Br)cc2c1NC(=O)CCN1CCC(C(=O)OCC)CC1 | 566 | -16.7% (inactive) | 2.2% (inactive) | 96.4 | -91.6% (inactive) | 130 | 1.13 | -1.08 | 0.103 | -0.674% (inactive) | -0.523 (inactive) | -2.9e-05 (inactive) | 0.00522 (inactive) | inactive | 15.3% (inactive) | 7.83% (inactive) | -1.42% (inactive)
CCN(CC)CCOC(=O)C1(C2CCCCC2)CCCCC1 | 520 | -11.3% (inactive) | 17.1% (inactive) | 96 | -57.3% (inactive) | 118 | -0.235 | -0.682 | 1.64 | -6.41% (inactive) | -0.494 (inactive) | -5.1e-05 (inactive) | 0.00415 (inactive) | inactive | -2.13% (inactive) and -31% (inactive) | 10.2% (inactive) | 38.4% (inactive)
Cc1nc(NS(=O)(=O)c2ccccc2)sc1NC(=O)OC(C)C | 364 | -12.7% (inactive) | -9.8% (inactive) | 108 | -118% (inactive) | 138 | -0.163 | -0.612 | 0.551 | 17.5% (inactive) | -0.415 (inactive) | 1e-05 (inactive) | 0.00272 (inactive) | inactive | 16.7% (inactive) | 2.77% (inactive) | 9.41% (inactive)
Fc1ccccc1-c1nc(NCCCN2CCOCC2)c2ccccc2n1 | 480 | -0.7% (inactive) | -2.8% (inactive) | 108 | -89.4% (inactive) | 130 | 0.781 | -1.18 | -0.632 | 27.5% (inactive) | -0.448 (inactive) | -1.9e-05 (inactive) | 0.00649 (inactive) | inactive | 7.49% (inactive) | -10.9% (inactive) | -2.43% (inactive)
Brc1cccc(-c2cnc3n2CCCCC3)c1 | 517 | -12.1% (inactive) | 5.1% (inactive) | 76.5 | -58.1% (inactive) | 139 | 0.246 | -0.612 | 1.65 | -8.95% (inactive) | -0.446 (inactive) | -0.000303 (inactive) | 0.00481 (inactive) | inactive | 59.2% (active) | -2.77% (inactive) | -38% (inactive)
O=C1NC2c3ccccc3C(=O)N2c2c1cnn2-c1ccccc1 (configuration not stated) | 603 | -7.1% (inactive) | -11.1% (inactive) | 111 | -48.5% (inactive) | 146 | 0.407 | 0.889 | -0.995 | 7.83% (inactive) | -0.425 (inactive) | -1.7e-05 (inactive) | 0.00503 (inactive) | inactive | 14.6% (inactive) | -6.19% (inactive) | 6.35% (inactive)
CN=c1sc2ccccc2n1CC(O)COCc1ccco1 (configuration not stated) | 575 | 0.4% (inactive) | 6.5% (inactive) | 98.5 | -71.1% (inactive) | 138 | 0.277 | 0.426 | 0.235 | 1.04% (inactive) | -0.302 (inactive) | -1.1e-05 (inactive) | 0.00567 (inactive) | inactive | 7.79% (inactive) | 12.5% (inactive) | 29.1% (inactive)
CC1CNCCN1S(=O)(=O)c1cccc2cnccc12 (configuration not stated) | 695 | -8.2% (inactive) | 13% (inactive) | 109 | -58.8% (inactive) | 129 | -0.528 | 0.0835 | -0.173 | 15.3% (inactive) | -0.449 (inactive) | -4.6e-05 (inactive) | 0.00348 (inactive) | inactive | 0.228% (inactive) and 8.92% (inactive) and 17.2% (inactive) | 15.5% (inactive) | 43% (inactive)
Nc1ccc(S(=O)(=O)Nc2ccccn2)cc1 | 684 | 5.6% (inactive) | 15.6% (inactive) | 101 | -123% (inactive) | 131 | -1.05 | -1.54 | 0.683 | 12.4% (inactive) | -0.459 (inactive) | -4.9e-05 (inactive) | 0.00448 (inactive) | inactive | 4.41% (inactive) | 12.4% (inactive) | 42.5% (inactive)
CC(C)(C)NCC(O)COc1cccc2c1C[C@H](O)[C@H](O)C2 (some centres not stated) | 666 | 3.8% (inactive) | -15.5% (inactive) | 101 | -100% (inactive) | 118 | 0.108 | 0.144 | 1.49 | -0.828% (inactive) | -0.441 (inactive) | -2.9e-05 (inactive) | 0.00396 (inactive) | inactive | 18.1% (inactive) | 9.2% (inactive) | 32.8% (inactive)
CC(=O)O[C@]1(C(C)=O)CC[C@H]2[C@@H]3C=C(C)C4=CC(=O)CC[C@]4(C)[C@H]3CC[C@@]21C | 697 | -4.5% (inactive) | -13.2% (inactive) | 103 | -91% (inactive) | 125 | 0.989 | -0.815 | -0.896 | 7.39% (inactive) | -0.492 (inactive) | -2e-05 (inactive) | 0.00287 (inactive) | inactive | 1.32% (inactive) | 15.7% (inactive) | 41% (inactive)
Cc1cc(N2CCN(C3CCCC3)CC2)n2c(nc3ccccc32)c1C#N | 582 | -4.5% (inactive) | 36.4% (active) | 57.7 | 6.5% (inactive) | 110 | 1.58 | 0.862 | -0.0668 | 17.8% (inactive) | -0.33 (inactive) | -3.1e-05 (inactive) | 0.00579 (inactive) | inactive | -3.52% (inactive) | 24.6% (inactive) | 39% (inactive)
COc1cc([C@@H]2c3cc4c(cc3[C@H](O)[C@H]3COC(=O)[C@H]23)OCO4)cc(OC)c1OC | 436 | 21.5% (active) | -118% (inactive) | 1.5 | -226% (inactive) | 86.2 | 0.542 | -0.666 | -0.822 | -6.41% (inactive) | -0.472 (inactive) | -0.000104 (inactive) | 0.00519 (inactive) | inactive | 0.865% (inactive) | 33.7% (inactive) | 81.6% (active)
C1CCC(C(CC2CCCCN2)C2CCCCC2)CC1 (configuration not stated) | 585 | 4.5% (inactive) | -15.7% (inactive) | 101 | 0.5% (inactive) | 138 | 0.673 | 1.64 | 0.659 | 8% (inactive) | -0.498 (inactive) | -1.1e-05 (inactive) | 0.0027 (inactive) | inactive | 162% (active) | 33.8% (inactive) | 36.5% (inactive)
CC(=O)OCC(=O)[C@H]1CC[C@H]2[C@@H]3CCC4=CC(=O)CC[C@]4(C)[C@H]3CC[C@]12C | 599 | -7.8% (inactive) | -27.4% (inactive) | 83.1 | -142% (inactive) | 132 | -1.17 | 0.0337 | 1.04 | 11.3% (inactive) | -0.472 (inactive) | -1.7e-05 (inactive) | 0.00411 (inactive) | inactive | 6.25% (inactive) | -2.65% (inactive) | 25.6% (inactive)
CCC(C)n1ncn(-c2ccc(N3CCN(c4ccc(OCC5COC(Cn6cncn6)(c6ccc(Cl)cc6Cl)O5)cc4)CC3)cc2)c1=O (configuration not stated) | 587 | 3.2% (inactive) | -63.7% (inactive) | 140 | -162% (inactive) | 121 | 0.653 | -0.579 | -0.684 | 1.38% (inactive) | -0.456 (inactive) | -5.2e-05 (inactive) | 0.00423 (inactive) | inactive | 5.29% (inactive) | 33.8% (inactive) | 4.61% (inactive)
C[C@]12CC[C@@H]3c4ccc(O)cc4CC[C@H]3[C@@H]1CCC2=O | 576 | -0.3% (inactive) | 3.1% (inactive) | 98 | -80.9% (inactive) | 120 | -8.47 | 2.04 | 2.06 | 17.3% (inactive) | -0.463 (inactive) | -3.3e-05 (inactive) | 0.00425 (inactive) | inactive | -0.014% (inactive) and 40.8% (inactive) | 8.21% (inactive) | 34.8% (inactive)
CCCCC(=O)O[C@]1(C(=O)CO)CC[C@H]2[C@@H]3CCC4=CC(=O)CC[C@]4(C)[C@H]3[C@@H](O)C[C@@]21C | 559 | -9.3% (inactive) | -2.8% (inactive) | 44.6 | -73.8% (inactive) | 120 | -0.284 | -0.0177 | 0.0777 | -0.493% (inactive) | -0.554 (inactive) | -4.6e-05 (inactive) | 0.00469 (inactive) | inactive | 15.5% (inactive) | -1.27% (inactive) | 57.4% (active)
